# Source: PubChem BioAssay (several laboratories)
# EBV LMP1 NFkB: EBV LMP1-driven NF-kappaB luciferase reporter inhibitors, primary screen, cell-based, luminescence, single point; 0.69% of 350,000 active; inhibition, % at 12.5 µM; LMP1-induced NF-kappaB luciferase reporter cells; in the data active = inhibition above about 41%;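 note: 0% = neutral control wells and 100% = reference inhibitor control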
# PAX8 inh HTS: inhibitors of PAX8-driven TPO luciferase reporter, primary screen, RMG-I cells, single concentration; inhibition, % at 12.6 µM; 1.2% of 360,000 active; SteadyGlo, 24 h; AID 652154, 2013;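 active = mean replicate inhibition at least 60% with every replicate also reaching 60%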;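 note: luciferase light reporting Pax8 driven TPO promoter activity; plate controls were median of neutral control wells for no effect and mitoxantrone controls for full effect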
# LGR2 inh: inhibitors of bursicon-induced LGR2 CRE-luciferase signal, primary screen, cell-based, HEK293, CRE-luciferase reporter, bursicon stimulation. inhibition, % at 9.99 µM. Drosophila bursicon receptor LGR2 (rickets). 0.35% of 380,000 active. bursicon-stimulated, 4 h. AID 720647, 2013;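 active = drop in luminescence signal, shown as inhibition above about 50% in the replicate tests, limit read from the data, passing the limit was not always enough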;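 note: agonist challenge used bursicon conditioned medium at about half maximal strength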
# EWS-Fli block: EWS/Fli-driven NR0B1 reporter inhibitors, primary screen, A673 cells, NR0B1 luciferase, luminescence, MLPCN library | viability-normalised | inhibition, % at 12.6 µM | 0.67% of 350,000 active;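 active = mean inhibition of at least 50% after viability correction, with every replicate also passing that limit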;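 note: firefly luciferase signal divided by Alamar Blue viability fluorescence both relative to DMSO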
# TROY NFkB inh: inhibitors of TROY-driven NF-kB signaling, primary screen, Q293 LMP1-TROYcd cells, NF-kB luciferase, uHTS; Q293 LMP1-TROYcd NF-kB luciferase reporter, 4 h; inhibition, % at 10 µM; 0.98% of 360,000 active; AID 1347056, 2019;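 active = compounds whose plate-normalised and pattern-corrected inhibition of the luciferase reporter signal at the single screening dose is 50% or more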
# TWEAK-Fn14 inh: inhibitors of TWEAK-Fn14 signaling, primary screen, luciferase reporter cells, uHTS | TWEAK-stimulated Fn14 reporter cells, luciferase luminescence, 8 h | inhibition, % at 10 µM | 2% of 360,000 active; in the data active = inhibition above about 50%
# The depositor's hits bear a star; u = inconclusive; x = no result shown. Shown are actives, neighbours in structure and some others; about 3.2% of the full set was active somewhere.
SMILES,EBV LMP1 NFkB,PAX8 inh HTS,LGR2 inh,EWS-Fli block,TROY NFkB inh,TWEAK-Fn14 inh
CCC(C)NC(=O)c1c(N)n(/N=C/c2cccnc2)c2nc3ccccc3nc12 (stereo not drawn),-2.5,x,x,x,-15.2,51.2*
COC(=O)c1ccc2nc(-c3ccc(OC)c(OC)c3)c(Cc3ccc(OC)cc3C)n2c1,x,21.7,-4.2,3.5,5.9,-13.3
O=C(NCCCN1CCOCC1)C(=O)N/N=C/c1c(Cl)cccc1Cl,10.5,-5.9,6.7,4.2,-18.0,17.2
CCc1ccc(-c2cc(C(=O)Nn3cnnc3)c3ccccc3n2)cc1,76.8*,x,8.0,77.6*,-2.1,58.7*
COc1ccc(CN(C)C[C@H]2Oc3ccc(NC(=O)NC4CCCCC4)cc3CC(=O)N([C@H](C)CO)C[C@@H]2C)cc1,x,x,-5.1,x,x,x
CN(C)c1ccc(CC(=O)N2CCCC(c3cc(C(=O)Nc4ccccc4)no3)C2)cc1 (stereo not drawn),x,-82.7,11.0,-33.3,76.3*,71.3*
CCOc1ccc(CN2C(=O)c3ccccc3C2=O)cc1C(=O)NC1CC(C)(C)NC(C)(C)C1,71.4*,2.9,-2.6,-6.3,-13.6,1.1
O=C(C1CCCC1)N1C[C@H]2[C@@H](c3ccccc31)[C@H](CO)N2C(=O)c1ccccc1F,x,-9.5,14.6,-5.0,x,x
O=C(CSc1nnc(Cc2cccs2)n1C1CCCCC1)N1CCN(C(=O)c2ccco2)CC1,-7.6,73.6*,x,x,-22.6,13.0
O=C(C[C@@H]1C=C[C@H](NC(=O)Nc2ccc3c(c2)OCO3)[C@H](CO)O1)NCc1ccc(Cl)cc1,x,2.6,11.1,10.5,x,x
N#Cc1c(Sc2ncc(C(F)(F)F)cc2Cl)nsc1C/C=N\OCc1ccccc1Br,-2.8,x,-14.3,x,x,66.7*
CNc1ccc(/C=C(\C#N)c2ccccn2)cc1[N+](=O)[O-],-21.7,-109.6,-20.2,-112.2,-71.2,-58.0
O=C(NCc1cccnc1)/C(=C\c1ccc(-c2ccc(Br)cc2)o1)S(=O)(=O)c1ccccc1,63.2*,30.2,102.1*,59.1*,83.4*,99.9*
C[C@H]1CN([C@@H](C)CO)C(=O)c2cc(NC(=O)Cc3ccccc3)ccc2O[C@@H]1CN(C)Cc1ccc(C(F)(F)F)cc1,x,66.7*,-2.1,-1.4,x,x
FC(F)(F)c1ccc(N2CCN(c3cc(-c4ccccc4)nc4ncnn34)CC2)nc1,29.7,x,x,x,66.7*,79.8*
COc1ccccc1-c1ccc2c(c1)O[C@H](CN(C)C(=O)c1ccccc1)[C@H](C)CN([C@@H](C)CO)S2(=O)=O,x,-2.6,5.0,-0.9,x,x
C=CCOC(=O)C1=C(C)N(C)C(=O)NC1c1cc2c(cc1Br)OCO2 (stereo not drawn),-18.1,x,x,x,82.5*,89.7*
C[C@@H]1CN([C@@H](C)CO)C(=O)c2c(c3ccccc3n2C)-c2ccccc2CO[C@@H]1CN(C)S(=O)(=O)c1ccc(C(F)(F)F)cc1,x,96.8*,u,8.6,x,x
Cc1ccc(/C=C/C(=O)c2ccc([N+](=O)[O-])o2)cc1,x,27.3,16.0,64.0*,x,x
Cc1cccc(NC(=O)/C(C#N)=C\c2cc(C)n(-c3ccc(C(=O)O)cc3)c2C)c1,9.2,7.1,1.6,-24.2,20.8,4.5
CC(C)C#Cc1cnc2c(c1)C(=O)N([C@@H](C)CO)C[C@@H](C)[C@@H](CN(C)C(=O)Nc1ccccc1)O2,x,x,-2.9,-13.4,x,x
O=C(C[C@H]1CC[C@H]2[C@@H](COC[C@@H](O)CN2Cc2cccc(C(F)(F)F)c2)O1)NCCc1ccncc1,x,8.8,-11.8,10.6,x,x
Cc1cc(C(=O)COC(=O)c2ccc(O)cc2)c(C)n1CC1CCCO1 (stereo not drawn),-15.1,-160.5,x,-45.3,61.5*,49.7
CC(=O)Nc1cccc(Oc2ccc3c(c2)C(=O)N(CCC(=O)O)C3=O)c1,-3.8,x,x,x,x,87.9*
O=S(=O)(N[C@@H]1CC[C@H](CCn2cc(-c3ccc(F)cc3)nn2)O[C@@H]1CO)c1ccccc1F,x,3.8,-2.7,3.6,x,x
SMILES,EBV LMP1 NFkB,PAX8 inh HTS,LGR2 inh,EWS-Fli block,TROY NFkB inh,TWEAK-Fn14 inh
CCCOc1ccc(/C=C2/C(=O)ON=C2C)cc1OCC,2.6,29.1,16.0,25.7,-18.1,4.0
CC(=O)c1ccc(OCc2cc(C(=O)N(C)C(C)c3ccon3)no2)cc1 (stereo not drawn),-2.4,-5.3,-8.9,3.1,-6.3,84.3*
Cc1cc(O)c(C=O)c2c1C(=O)Oc1c(CO)c(O)c3c(c1O2)C(O)OC3=O (stereo not drawn),-3.3,x,x,x,-4.6,55.9*
S=C(Nc1ccc(Cl)c(Cl)c1)N1CCCC1,-0.5,5.0,-13.5,-5.1,-37.8,18.5
CC(=O)C1=C(c2ccc(Br)cc2)C(=O)c2ccccc2C1=O,92.0*,99.3*,99.1*,x,56.5*,102.7*
C[C@H]1CN([C@@H](C)CO)C(=O)c2cccc(NS(=O)(=O)c3ccc(F)cc3)c2O[C@@H]1CN(C)Cc1ccc(Cl)c(Cl)c1,x,x,-3.4,-8.0,x,x
O[C@H]1C[C@H](c2ccc(Cl)cc2)N(Cc2cccs2)C[C@@H]1n1cc(-c2ccc(F)cc2)nn1,1.6,2.7,-0.2,14.9,-6.1,5.5
CC(=O)Nc1ccc2c(c1)C(=O)N(C)[C@H]1CC[C@H](CC(=O)Nc3ccc(Cl)cc3)O[C@@H]1CO2,x,5.6,-2.3,0.9,x,x
CC(=O)OC[C@]12CC[C@H]3[C@@](C)(CC[C@H]4C(C)(C)CCC[C@]34C)[C@@H]1CC(C1=CC(=O)OC1O)O2 (stereo partly drawn),x,x,x,55.7*,88.2*,107.7*
CCOc1cc(/C=N/NC(=O)c2ccc(CN3CCOCC3)cc2)ccc1OCc1ccccc1,-12.9,0.3,42.2,x,51.3*,69.9*
COCC(=O)Nc1ccc2c(c1)[C@@H]1C[C@H](CC(=O)N3CCc4ccccc4C3)O[C@@H](CO)[C@@H]1O2,x,x,2.9,2.8,x,x
O=C(N[C@H]1CC[C@H](CCNC(=O)C2CCOCC2)O[C@H]1CO)c1ccncc1,x,-2.4,17.0,15.7,x,x
Cc1cccc2cc(/C=N/NC(=O)c3ccccc3O)c(Cl)nc12,7.2,-7.3,x,19.5,56.5*,14.8
COc1ccc(NC(=O)CN2C(=O)c3ccccc3S2(=O)=O)cc1OC,3.2,9.5,4.5,-3.6,10.9,-8.3
O=C(NCC1CC1)[C@H]1[C@H](CO)[C@H]2Cn3c(ccc(C4=CCCC4)c3=O)[C@@H]1N2C(=O)C1CC1,x,7.6,8.8,-5.8,x,x
CCOc1ccc(Nc2cc(C)nc(-n3nc(C)cc3C)n2)cc1,9.7,67.9*,x,x,18.8,-15.6
CC(C)(C)C(=O)NC(=S)NNC(=O)c1sc2ccccc2c1Cl,57.5*,x,x,x,86.0*,99.6*
N#Cc1cccc(-c2ccc3c(c2)[C@@H]2[C@@H](CCN2S(=O)(=O)c2ccc(F)cc2)[C@@H](CO)N3)c1,x,75.8*,12.9,1.7,x,x
